Reference: the supplement of paper PMC6522484
± gives the standard deviation of the averaged measurements.

Assays:
DLD1 [1] = assay: cell viability (CellTiter-Glo) relative to plate median (fraction of plate median); higher = more viable cells; conditions: 5 µM; treatment time 24 h; reporter: 7TFP
In short: (§1)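 Values are well luminescence normalised to the plate median, from either a firefly luciferase or a CellTiterGlo readout on parallel plates. The cells, colorectal cancer lines stably transduced with lentiviral 7TFP or TCF4/Wnt firefly luciferase reporters, were treated with library compounds at a final 5 µM for 24 h. The mean of two independent replicates is listed.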

HCT116 = assay: as above; conditions: 5 µM; treatment time 24 h; reporter: TCF4/Wnt
In short: as §1

SW480 [2] = assay: as above; conditions: 5 µM; treatment time 24 h; reporter: 7TFP
In short: as §1

DLD1 [3] = assay: TCF/Wnt firefly luciferase reporter signal relative to plate median (fraction of plate median); higher = higher Wnt reporter signal; conditions: 5 µM; treatment time 24 h; reporter: 7TFP
In short: as §1

SW480 [4] = assay: as above; conditions: 5 µM; treatment time 24 h; reporter: 7TFP
In short: as §1

Row | SMILES | cell viability (DLD1 [1]) | cell viability (HCT116) | cell viability (SW480 [2]) | TCF/Wnt firefly luciferase reporter signal (DLD1 [3]) | TCF/Wnt firefly luciferase reporter signal (SW480 [4])
1 | CC[C@H](C)C(=O)O[C@H]1C[C@@H](C)C=C2C=C[C@H](C)[C@H](CC[C@@H]3C[C@@H](O)CC(=O)O3)[C@H]21 [Mevinolin, Lovastatin] | 0.966 ± 0.1 | 0.931 ± 0.048 | 0.942 ± 0.017 | 0.836 ± 0.26 | 0.943 ± 0.029
2 | N[C@@H](CC(=O)N1CCn2c(nnc2C(F)(F)F)C1)Cc1cc(F)c(F)cc1F | 1.09 ± 0.042 | 0.997 ± 0.061 | 0.963 ± 0.041 | 0.95 ± 0.069 | 0.935 ± 0.081
3 | C[C@H]1CC[C@@H](C(C)(C)O)CC2=C1CC[C@@H]2C | 0.964 ± 0.079 | 1.025 ± 0.0071 | 0.9715 ± 0.0078 | 0.907 ± 0.11 | 0.86 ± 0.016
4 | COc1cc(C)cc2ccc(-c3ccc4c(c3O)[C@@H](C)N[C@H](C)C4)c(O)c12 | 1.17 ± 0.19 | 1.04 ± 0.077 | 1.05 ± 0.021 | 1.05 | 1.015 ± 0.0071
5 | COc1cc(OC)c2c(=O)c(-c3ccc4c(c3)OCO4)coc2c1 | 0.9395 ± 0.00071 | 1 ± 0.16 | 0.9755 ± 0.005 | 1.02 ± 0.066 | 1.02 ± 0.028
6 | COc1ccc([C@H]2Oc3cc(OC)cc(OC)c3C[C@H]2O)cc1 | 1 ± 0.029 | 0.941 ± 0.098 | 0.9645 ± 0.005 | 0.923 ± 0.046 | 1.03 ± 0.052
7 | C[C@H]1O[C@@H](O[C@H]2[C@@H](O)C[C@H](O[C@H]3[C@@H](O)C[C@H](O[C@H]4CC[C@@]5(C)[C@H](CC[C@@H]6[C@@H]5C[C@@H](O)[C@]5(C)[C@@H](C7=CC(=O)OC7)CC[C@]65O)C4)O[C@@H]3C)O[C@@H]2C)C[C@H](O)[C@@H]1O | 0.838 ± 0.068 | 0.282 ± 0.23 | 0.855 ± 0.053 | 0.151 ± 0.15 | 0.221 ± 0.094
8 | COc1ccc(C(=O)c2ccccc2O)c(O)c1 | 0.953 ± 0.022 | 0.977 ± 0.0028 | 0.952 ± 0.016 | 1.16 ± 0.042 | 1.06 ± 0.057
9 | CO[C@H]1C[C@H](O[C@@H]2/C(C)=C/C[C@@H]3C[C@@H](C[C@]4(CC[C@H](C)[C@@H](C5CCCCC5)O4)O3)OC(=O)[C@@H]3C=C(C)/C(=N/O)[C@H]4OC/C(=C\C=C\[C@@H]2C)[C@]43O)O[C@@H](C)[C@@H]1O | 0.919 ± 0.021 | 0.962 ± 0.038 | 0.962 ± 0.037 | 1.05 ± 0.021 | 1.08 ± 0.035
10 | CC(=O)O[C@@H]1CC2C(C)(C)C(=O)CC[C@]2(C)C2CC[C@]3(C)C(=CC(=O)O[C@H]3c3ccoc3)[C@@]21C (stereo not given in full) | 1.05 ± 0.12 | 1.06 ± 0.17 | 1.07 ± 0.092 | 1.06 ± 0.11 | 0.949 ± 0.087
11 | CC(=O)/C=C\[C@@H]1[C@@]2(C)CCCC(C)(C)C2CC[C@@]1(C)O (stereo not given in full) | 1 ± 0.025 | 1.14 ± 0.05 | 1.055 ± 0.0071 | 1.165 ± 0.0071 | 0.93 ± 0.11
12 | CC12CCC3C(CC3(C)C)C(C)(CCC1=O)O2 (stereo not given) | 0.908 ± 0.033 | 0.972 ± 0.069 | 0.892 ± 0.016 | 0.883 ± 0.23 | 0.889 ± 0.13
13 | O=C(OOC(=O)c1ccccc1)c1ccccc1 | 1.015 ± 0.0071 | 1.12 ± 0.16 | 0.998 ± 0.031 | 0.96 ± 0.071 | 1.03 ± 0.053
14 | O=S(=O)(O)c1cc(N=C=S)ccc1/C=C/c1ccc(N=C=S)cc1S(=O)(=O)O | 0.952 ± 0.046 | 0.9585 ± 0.0064 | 1.01 ± 0.03 | 0.981 ± 0.11 | 1.05 ± 0.064
15 | COc1cc(C)c(C(=O)Oc2cc(C)c(C(=O)O)c(O)c2C)c(OC)c1C | 0.961 ± 0.033 | 1.025 ± 0.0071 | 0.987 ± 0.047 | 0.953 ± 0.034 | 1 ± 0.099
16 | CC1/C(=N/O)C[C@@H]2C[C@H]1C2(C)C (stereo not given in full) | 1.07 ± 0.014 | 1.09 ± 0.014 | 1.02 ± 0.037 | 1.08 ± 0.042 | 0.919 ± 0.17
17 | OCCOCCN1CCN(C(c2ccccc2)c2ccc(Cl)cc2)CC1 (stereo not given) | 0.978 ± 0.045 | 1.07 ± 0.014 | 1.01 ± 0.026 | 1.03 ± 0.021 | 1.075 ± 0.0071
18 | C[C@@H]1CC(=O)c2c(ccc3c2C(=O)c2cccc(O)c2C3=O)C1 [Ochromycinone (Isoform B, compound ID 7489)] | 1.1 ± 0.035 | 1 | 0.991 ± 0.028 | 0.781 ± 0.1 | 0.867 ± 0.047
19 | COc1ccccc1OCCNCC(O)COc1cccc2[nH]c3ccccc3c12 (stereo not given) | 1.05 ± 0.22 | 1.06 ± 0.078 | 1.1 | 1.21 ± 0.085 | 1.075 ± 0.0071
20 | OCCN(CCO)c1nc(N2CCCCC2)c2nc(N(CCO)CCO)nc(N3CCCCC3)c2n1 | 0.905 ± 0.0042 | 0.991 ± 0.013 | 0.973 ± 0.016 | 1.13 ± 0.042 | 1.03 ± 0.028
21 | CC(=O)NCCc1ccc(O)cc1 [N-Acetyl-tyramine] | 0.951 ± 0.017 | 0.985 ± 0.092 | 0.991 ± 0.0071 | 1.13 ± 0.042 | 1.05 ± 0.035
22 | C[N+]1(CCCCC[N+]2(C)CCCC2)CCCC1 | 0.998 ± 0.018 | 1.01 ± 0.039 | 0.995 ± 0.064 | 0.888 ± 0.21 | 0.98 ± 0.071
23 | O=C1NCC2(CCN(CCc3ccccc3)CC2)O1 | 0.8925 ± 0.0021 | 1.06 ± 0.078 | 0.963 ± 0.018 | 1.05 ± 0.095 | 1.01 ± 0.062
24 | C=C[C@H]1CN2CC[C@H]1C[C@H]2[C@H](O)c1ccnc2ccc(OC)cc12 | 1.11 ± 0.035 | 1.06 ± 0.021 | 1.07 ± 0.092 | 1.205 ± 0.0071 | 0.983 ± 0.11
25 | C[C@H]1CC2C3CCC4=CC(=O)C=C[C@]4(C)[C@@]3(F)[C@@H](O)C[C@]2(C)[C@@]1(O)C(=O)COP(=O)(O)O (stereo not given in full) | 0.93 ± 0.063 | 0.942 ± 0.028 | 0.952 ± 0.029 | 1.03 ± 0.09 | 1.06 ± 0.028
26 | O=c1cc(-c2ccccc2)oc2cc(O)c(O)cc12 | 1.04 ± 0.14 | 0.986 ± 0.063 | 1.03 ± 0.042 | 0.801 ± 0.064 | 1 ± 0.12
27 | Cc1cc(-c2ccccc2)nnc1NCCN1CCOCC1 | 1.005 ± 0.0071 | 0.946 ± 0.077 | 1.03 ± 0.014 | 1.02 ± 0.035 | 1.05 ± 0.057
28 | O=C(O[C@@H]1Cc2c(O)cc(O)cc2O[C@@H]1c1cc(O)c(O)c(O)c1)c1cc(O)c(O)c(O)c1 | 1.03 ± 0.035 | 1.01 ± 0.048 | 1.08 ± 0.014 | 0.974 ± 0.037 | 0.916 ± 0.014
29 | CCCOc1ccccc1-c1nc2[nH]nnc2c(=O)[nH]1 | 0.985 ± 0.035 | 0.973 ± 0.14 | 0.909 ± 0.058 | 1.01 ± 0.064 | 0.951 ± 0.084
